Test [1] concerns XIP peptide (Xip251-270) binding. The test can be described thus: small-molecule binders of XIP peptide, primary screen, biochemical, small-molecule microarray, fluorescence 635/667 nm, 0.1 µg/mL protein (AID 1182). Particulars: fluorescent protein binding, 635 nm, higher = more signal, called active from +8 up or from −8 down.
In the next test the test system is XIP peptide (Xip251-270). The test is described as follows: small-molecule binders of XIP peptide, primary screen, biochemical, small-molecule microarray, fluorescence 635/667 nm, 0.5 µg/mL protein (AID 1183). Particulars: small-molecule microarray binding, fluorescence 635 nm; higher = more signal.
A short description of test [2]: Plasmodium falciparum growth inhibition, primary screen, strain 3D7, DAPI fluorescence, 100 nL (AID 1184).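 Also: parasites grown inside human red blood cells in medium with human serum.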 Particulars: P. falciparum 3D7 growth, 3 d, higher = more signal.
In test [3] the target is Homeobox protein Hox-A13 (Mus musculus) (UniProt Q62424). The test can be described thus: inhibitors of HoxA13-DNA binding, primary screen, biochemical, fluorescence polarization, labeled oligonucleotide (AID 1185). Particulars: 15 min, higher = more signal, called active from +8 up or from −8 down.
Test [4] can be described thus: inhibitors of hydroxyurea-induced Chk1 phosphorylation, primary screen, imaging, HeLa, phospho-Chk1 antibody, percent positive cells (AID 1186). Particulars: hydroxyurea-induced phospho-Chk1 immunofluorescence imaging, higher = more signal.
Test [5] in a line: inhibitors of hydroxyurea-induced Chk1 phosphorylation, primary screen, imaging, HeLa, phospho-Chk1 nuclear intensity (AID 1187). Particulars: hydroxyurea-induced phospho-Chk1 immunofluorescence imaging, higher = more signal.

Active and inactive are the calls of the source. Unless noted, no rule for the calls is given here.

This passage reports composite z-score and z-score results from PubChem BioAssay.

Sequence of Homeobox protein Hox-A13 (Mus musculus) (Q62424 whole entry, looked up): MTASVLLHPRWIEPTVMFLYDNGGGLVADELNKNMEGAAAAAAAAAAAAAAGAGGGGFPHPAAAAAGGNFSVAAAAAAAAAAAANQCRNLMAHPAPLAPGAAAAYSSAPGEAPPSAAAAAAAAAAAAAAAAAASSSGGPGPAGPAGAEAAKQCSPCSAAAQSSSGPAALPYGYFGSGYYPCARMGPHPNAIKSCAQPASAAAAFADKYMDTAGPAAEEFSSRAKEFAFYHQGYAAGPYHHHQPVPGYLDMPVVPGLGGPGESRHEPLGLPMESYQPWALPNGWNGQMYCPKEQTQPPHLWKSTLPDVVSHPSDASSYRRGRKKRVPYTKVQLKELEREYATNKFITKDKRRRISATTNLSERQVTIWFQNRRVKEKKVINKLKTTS

Regarding `CC(=O)n1cc(C(O)C2C=CC3C(=O)N(c4ccccc4)C(=O)C3N2Nc2ccc([N+](=O)[O-])cc2)c2ccccc21` (configuration not stated), the results for the composite z-score (in test [1]; in the test with XIP peptide (Xip251-270)) were 1.15 (inactive) and 0.87, respectively. Also, the z-score in test [2] is -0.306; in test [3] it was -4.3 (inactive); in test [4] it was 0.541 (inactive); in test [5] it was -0.219 (inactive).

For the molecule `O=C1NC(=O)C2C1C=CC(C(O)c1cccs1)N2Nc1ccc(Cl)cc1Cl` (configuration not stated), the composite z-score in test [1] is 0.228 (inactive); with XIP peptide (Xip251-270), 0.554. For the same molecule, the z-score in test [2] was -0.335; in test [3], -4.05 (inactive); in test [4] it was -0.266 (inactive); in test [5], -0.45 (inactive).

Regarding `C=C[C@H](CO[Si](CC)(CC)CC)N(Cc1ccc(OC(C)=O)c(OC)c1)S(=O)(=O)c1ccc(Br)cc1`, the composite z-score was 1.38 (inactive) in test [1] and 0.88 in the test on XIP peptide (Xip251-270). Further, the z-score in test [2] is 0.378; in test [3], 0.476 (inactive); in test [4], -0.528 (inactive); in test [5], -0.508 (inactive).

For the molecule `[N-]=[N+]=Nc1ccccc1[C@H]1OC(c2ccc(OCCCO)cc2)=N[C@@]1(CCS(=O)(=O)c1ccccc1)C(N)=O`, the values for the composite z-score (in test [1]; in the test on XIP peptide (Xip251-270)) were 1.21 (inactive) and 0.941, respectively. The z-score in test [2] was -1.42; in test [3], -4.72 (inactive); in test [4] it was -0.23 (inactive); in test [5], 0.052 (inactive).

Consider `CCOC(=O)C[C@H]1[C@H](OC(=O)c2cc3ccccc3oc2=O)[C@@H](NC(=O)c2ccccc2)c2cc(OCCCO)ccc2N1C(=O)c1ccc2ccccc2n1`, for which the composite z-score was -0.0302 (inactive) in test [1] and 0.503 with XIP peptide (Xip251-270). Besides, the z-score in test [2] was -0.566; in test [3], -3.63 (inactive); in test [4] it was 0.091 (inactive); in test [5], 0.0741 (inactive).

Consider `C=C(C)[C@@H]1CC=C(C(O)C2C=CC3C(=O)N(C)C(=O)C3N2Nc2ccccc2)CC1` (some centres not stated), for which the composite z-score was 0.469 (inactive) in test [1] and 0.147 with XIP peptide (Xip251-270). Also, the z-score in test [2] was -0.0575; in test [3] it was -4.59 (inactive); in test [4] it was -0.63 (inactive); in test [5], -0.968 (inactive).

On to `Cc1ccc(S[C@]2(C(=O)NCCCN(C)C)CC(=O)N(Cc3cc(C(F)(F)F)cc(C(F)(F)F)c3)[C@@H]2c2ccc(CO)cc2)cc1`, for which the composite z-score in test [1] was -0.497 (inactive); with XIP peptide (Xip251-270) it was -0.583. Further, the z-score in test [2] is 0.798; in test [3], -2.68 (inactive); in test [4], 0.112 (inactive); in test [5], -0.331 (inactive).

Consider `[N-]=[N+]=Nc1ccccc1[C@H]1OC(c2ccc(OCCCO)cc2)=N[C@@]1(CCS(=O)(=O)c1ccccc1)C(=O)NCC(O)CO` (some centres not stated), for which the figures for the composite z-score (in test [1]; with XIP peptide (Xip251-270)) were -0.193 (inactive) and 0.557, respectively. Further, the z-score was -1.81 in test [2], -4.65 (inactive) in test [3], -0.0536 (inactive) in test [4] and -0.22 (inactive) in test [5].

Regarding `COCCCNC(=O)[C@]1(CCC(=O)OC(C)(C)C)N=C(c2ccc(OCCCO)cc2)O[C@@H]1c1ccccc1CN=[N+]=[N-]`, the composite z-score is -0.0552 (inactive) in test [1] and 0.848 in the test on XIP peptide (Xip251-270). Moreover, the z-score in test [2] was -2.08; in test [3], -6.66 (inactive); in test [4] it was -0.113 (inactive); in test [5] it was -0.534 (inactive).

Consider `Cc1ccc(S[C@]2(C(=O)NC3CC3)CC(=O)N(Cc3ccccc3)[C@@H]2c2ccc(CO)cc2I)cc1`, for which the figures for the composite z-score (in test [1]; in the test with XIP peptide (Xip251-270)) were 0.135 (inactive) and 0.387, respectively. Also, the z-score in test [2] was -0.0873; in test [3], -2.79 (inactive); in test [4], 0.327 (inactive); in test [5], 0.794 (inactive).

Turning to `COCCOC(=O)N1C(=O)[C@@]2(c3cc(C#Cc4ccc(OC)cc4)ccc31)[C@H](c1ccc(OCCO)cc1)N1[C@H](c3ccccc3)[C@H](c3ccccc3)OC(=O)[C@H]1[C@@H]2C(=O)N1CCN(c2ncccn2)CC1`, the composite z-score in test [1] was 0.0039 (inactive); with XIP peptide (Xip251-270), 0.695. The z-score in test [2] was -1.84; in test [3], 0.99 (inactive); in test [4] it was 0.13 (inactive); in test [5], 0.436 (inactive).

Take `O=C(c1ccccc1)N1C(=O)[C@]2(COC(c3ccc(OCCCO)cc3)=N2)Cc2ccccc21`: the composite z-score was 0.819 (inactive) in test [1] and 0.908 in the test on XIP peptide (Xip251-270). Besides, the z-score was -2.14 in test [2], -5.86 (inactive) in test [3], -0.255 (inactive) in test [4] and -0.361 (inactive) in test [5].

Regarding `CCCC[C@@H]1C[C@H]1[C@@H](NC(=O)C(C)(C)C)c1ccc(C(F)(F)F)cc1`, the composite z-score in test [1] was 0.503 (inactive); in the test on XIP peptide (Xip251-270) it was 0.414. Further, the z-score in test [2] is -0.948; in test [3], 1.43 (inactive); in test [4], -0.109 (inactive); in test [5], -0.236 (inactive).

With `CC(C)C[C@@H]1NC(=O)[C@H](C(C)C)NC(=O)[C@@]23C(=O)N[C@@H](Cc4ccccc4)C2[C@H](C)[C@@]2(C)O[C@H]2C3/C=C/CC/C=C/CNC1=O` (some centres not stated), the composite z-score was 0.758 (inactive) in test [1] and 0.607 in the test on XIP peptide (Xip251-270). Further, the z-score in test [2] was -1.4; in test [3], -6.99 (inactive); in test [4], 0.0132 (inactive); in test [5] it was 0.432 (inactive).

With `COc1ccc([Si](C)(C)[C@H]2[C@H](CC(=O)N3Cc4ccccc4C[C@H]3CO)O[C@@]3(C(=O)N(Cc4cccc(N5CCC5=O)c4)c4ccccc43)[C@@H]2C)cc1`, the composite z-score in test [1] was 0.177 (inactive); in the test with XIP peptide (Xip251-270) it was 0.719. The z-score in test [2] was -2.33; in test [3], -2.97 (inactive); in test [4] it was -0.227 (inactive); in test [5], -0.0325 (inactive).

`CCCCC(CC)C(O)C1C=CC2C(=O)N(Cc3ccccc3)C(=O)C2N1n1cnnc1` (configuration not stated): the composite z-score in test [1] is 0.0978 (inactive); in the test on XIP peptide (Xip251-270) it was 0.671. For the same molecule, the z-score was -0.465 in test [2], -3.42 (inactive) in test [3], 0.419 (inactive) in test [4] and -0.454 (inactive) in test [5].

Regarding `COCCOC(=O)N1C(=O)[C@@]2(c3cc(C#CCC(C(=O)OC)C(=O)OC)ccc31)[C@H](c1ccccc1OCCO)N1[C@H](c3ccccc3)[C@H](c3ccccc3)OC(=O)[C@H]1[C@@H]2C(=O)N1CCN(c2ncccn2)CC1`, the results for the composite z-score (in test [1]; in the test on XIP peptide (Xip251-270)) were 0.311 (inactive) and 0.62, respectively. The z-score in test [2] was -2.25; in test [3], 0.271 (inactive); in test [4], -0.225 (inactive); in test [5], -0.236 (inactive).
